Data reported in PubChem BioAssay AID504332 (National Center for Advancing Translational Sciences (NCATS), 2011).
Values joined by “and” are separate entries in the source; they are usually repeats but may differ in a detail not shown here. Identical values can stand only once. Screen size: about 350,000 compounds; about 31,000 (8.9%) were called active. Roughly 15% stayed inconclusive and do not appear here. Calls follow the shape of the dose curve; as a rule, active = well fitted inhibition curve with a large enough effect; inconclusive = small, poorly fitted or top-dose-only effect; inactive = no such curve, though single readings can be large or run the other way. The list comes from a sample in which actives are over-represented; it also holds similar structures and randomly drawn compounds. Some structures have more than one record in an assay (separate samples or runs), and their calls can disagree.

Each compound was assayed against Histone-lysine N-methyltransferase EHMT2 (Homo sapiens) (UniProt Q96KQ7) (assay: qHTS Assay for Inhibitors of Histone Lysine Methyltransferase G9a). Conditions: G9a H3K9 monomethylation, AlphaScreen, 2 h; series mostly up to 59 µM; activity, negative = inhibition: at the top concentration.
Sequence of Histone-lysine N-methyltransferase EHMT2 (Homo sapiens) (Q96KQ7 913-1193 limits assumed): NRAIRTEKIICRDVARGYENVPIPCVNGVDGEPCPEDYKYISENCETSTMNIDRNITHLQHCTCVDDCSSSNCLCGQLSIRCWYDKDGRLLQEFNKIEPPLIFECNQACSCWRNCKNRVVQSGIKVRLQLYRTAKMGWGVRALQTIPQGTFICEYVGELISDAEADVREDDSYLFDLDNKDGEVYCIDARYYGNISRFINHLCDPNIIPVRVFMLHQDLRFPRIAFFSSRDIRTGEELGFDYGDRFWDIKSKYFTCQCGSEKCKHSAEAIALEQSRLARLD
Procedure, shortened: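 Readings reflect AlphaScreen signal from monomethyl-H3K9 antibody detection. HMT at 20 nM; substrate b-H3K9 500 nM; cofactor SAM 20 uM; 2 h RT reaction; compounds tested as titrations in qHTS with 15 min preincubation.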
% is scaled to controls: 0 for no effect and ±100 for the full control effect; potency is read from the fitted curve at half-maximal effect.
Also: nearly all actives have a fitted effect of over 75% in size.

activity, negative = inhibition, inactive:
CC(=O)c1sc(N/N=C\c2ccc(C)cc2)nc1C 8.51%
Cc1ccc(Cl)cc1N1CCN(S(=O)(=O)c2cc3[nH]c(=O)c(=O)[nH]c3cc2C)CC1 -35.6%
COc1ccc(CCNC(=O)c2ccc(CSCc3ccc(C)cc3)o2)cc1OC -41.2%
O=C(c1c(F)cccc1Cl)N1CCN(S(=O)(=O)c2ccc3c(c2)OCCCO3)CC1 30.5% [at 102 µM]
Cc1cccc(C2=N/C(=C/c3cccs3)C(=O)O2)c1 -37.5% [at 102 µM]
COc1ccc(-c2nn3c(=O)cc(CN4CCN(C(=O)c5ccc(OC)c(OC)c5)CC4)nc3s2)cc1 12.8%
COc1cccc(OC)c1OCCN1CCN(C(=O)c2ccco2)CC1 12.4% [at 102 µM]
CCCSc1nc2sc3c(c2c(=O)n1-c1cccc(Br)c1)CC(C)(C)OC3 -29.5%
CCOc1ccccc1NC(=O)Cn1ncc2ccc([N+](=O)[O-])cc21 -50.6% [at 102 µM]
COc1ccc(OC)c(/C=C/C(=O)c2ccc3c(c2)OCO3)c1 13.7% [at 12.7 µM]
O=S(=O)(c1ccc(Br)c2ccccc12)N1CCOCC1 24.5% [at 0.501 µM]
COc1ccc(N(Cc2ccccc2)S(=O)(=O)c2cccc(C(=O)O)c2)cc1 -2.97%
CC(=O)N1CCN(C(=O)c2cc(-c3ccc(C)o3)nc3ccccc23)CC1 -3.86% [at 0.501 µM]
CC1CCN(C(=O)COC(=O)CCC(=O)c2cccs2)CC1 -38.9% [at 102 µM]
COc1ccc(Cl)cc1NC(=O)CSc1nc2ccccc2c2nc(-c3ccccc3)nn12 -3.83%
Cc1ccc(C(c2nnnn2C(C)(C)C)N2CCc3ccccc3C2)cc1 (stereo not drawn) -10.6%
CCN1C(=O)c2ccccc2Sc2ccc(NC(=O)Cc3ccc(OC)cc3)cc21 10.7%
CC(=O)Cn1cnc2c(cnn2-c2ccccc2)c1=O 1.7% [at 102 µM]
O=C(COC(=O)c1cc(=O)[nH]c2ccccc12)NCc1cccc(Cl)c1 1.96% [at 12.7 µM]
COc1ccc(OCCCON2C(=O)c3ccccc3C2=O)cc1 -9.02%
CCCc1nnc(NC(=O)c2cccs2)s1 -0.387% [at 12.7 µM]
COc1ccc(CC(=O)NCC(=O)N/N=C/c2cc(Br)ccc2OC)cc1 15.3% [at 102 µM]
Cc1cccc[n+]1CC(=O)c1ccccc1 14.2% [at 102 µM]
Nc1c(N(Cc2ccco2)C(=O)c2cccc(F)c2)c(=O)[nH]c(=O)n1Cc1ccccc1 -3.15% [at 12.7 µM]
CCOc1ccc(NS(=O)(=O)c2ccc(Cl)c(C(=O)N(C)Cc3cccnc3)c2)cc1 9.93% [at 12.7 µM]
O=C(NCc1ccc(Cl)cc1)C(=O)NCC1CCCN1S(=O)(=O)c1cccs1 (stereo not drawn) 1.44% [at 102 µM]
O=S(=O)(NCC1CCCO1)c1ccc2ccccc2c1 (stereo not drawn) 18.4%
Cc1ccc(C(=O)Nc2ccccc2F)cc1S(=O)(=O)N1CCOCC1 0.422%
COc1cccc(Nc2nc3ccccc3c3nncn23)c1 3.66%
CC(=O)Nc1c2c(nn1-c1cccc(C)c1)CSC2 7.68%
CC(=O)c1ccc(NS(=O)(=O)c2ccc(-c3cc(C)no3)s2)cc1 3.66%
O=C(CSc1nccn1Cc1ccc(F)cc1)NCc1ccccc1 -3.68%
CCOc1ccc(CN2CCN(Cc3c[nH]c4ccccc34)CC2)cc1 25.4% [at 2.33 µM]
O=C(NCCN1C(=O)C2C3C=CC(C3)C2C1=O)Nc1ccccn1 (stereo not drawn) 0.474% [at 102 µM]
Cc1ccc(CNS(=O)(=O)c2ccc(C(=O)N(C)C)s2)cc1 -2.84%
COc1cc(NC(=O)c2cccnc2SC)cc(OC)c1 1.95% [at 102 µM]
O=C(NCCC1CCCCN1S(=O)(=O)c1ccc(F)cc1)C(=O)NC1CC1 (stereo not drawn) 16.1% [at 0.501 µM]
CC(CC(=O)Nc1cc(C(F)(F)F)ccc1Cl)c1ccccc1 (stereo not drawn) 9.26%
O=C(CSc1nc2ccccc2c(=O)n1CCCO)NC1CC1 -11.2% [at 2.33 µM]
CCOC(=O)c1c(C)[nH]c(CCC(=O)Nc2ccc(OC)c(OC)c2)c1C 12%
CC(C)NC(=O)C1CCC(Cn2c(=O)c3sccc3n(Cc3ccc(F)cc3)c2=O)CC1 (stereo not drawn) 9.1%
COC(=O)Cc1ccc(OCC(=O)NC2CCCC2)cc1 -25.2% [at 102 µM]
CN(C)c1ccc(-c2nnc(-c3cccnc3)o2)cc1 -31.1% [at 102 µM]
Brc1ccc2nc(N3CCCC3)sc2c1 5.39% [at 102 µM]
CN1CCN(C(c2cc3cc4c(cc3[nH]c2=O)OCCO4)c2nnnn2C2CCCC2)CC1 (stereo not drawn) -7.18% [at 102 µM]
O=C(Cc1ccc(S(=O)(=O)N2CCOCC2)s1)N1CCN(c2ccc(C(F)(F)F)cc2[N+](=O)[O-])CC1 5.52% [at 0.501 µM]
Cc1ccc(N(CC(=O)NCc2ccc(Cl)cc2)S(=O)(=O)N(C)C)cc1 2.2%
CCc1c(C)sc(NC(=O)c2ccc(Br)o2)c1C(=O)OC 34.2%
CCC1(CC)Cc2ccccc2-c2nc(CCl)[nH]c(=O)c21 -21.1% [at 102 µM]
CCN(/N=C/c1ccccc1)c1cc(=O)n(C)c(=O)[nH]1 -16.6%
CCN(CC(=O)Nc1c(F)cccc1F)C(=O)c1cnc(C)cn1 9.59% [at 2.33 µM]
COc1cc(C(C)=O)ccc1OC(C)C(=O)Nc1ccc(S(=O)(=O)N2CCCC2)cc1 (stereo not drawn) 9.79% [at 12.7 µM]
Clc1ccc(C(Cn2ccnc2)OCc2ccsc2Cl)c(Cl)c1 (stereo not drawn) -28.9% [at 12.7 µM]
COc1cc2nc(SCC(=O)Nc3ccccc3F)n3nc(-c4ccccc4)nc3c2cc1OC -29.1%
CN(C(=O)CSc1nnnn1-c1ccccc1)C1CCCCC1 3.58% [at 102 µM]
C=CCN1C(=O)c2ccc(C(=O)N3CCC(C(=O)OCC)CC3)cc2C1=O -24% [at 102 µM]
Cc1cc(C)c2[nH]c(=O)c(CN(Cc3ccccc3)C(=S)NCCCN(C)C)cc2c1 -28.9% [at 102 µM]
COc1ccc(NS(=O)(=O)c2ccc(C)c(C(=O)NNC(=O)c3csc(N4CCOCC4)n3)c2)cc1 2.43% [at 102 µM]
O=C(CCS(=O)(=O)c1cc(Br)cc2c1N(C(=O)C1CC1)CC2)Nc1ccc(Br)cc1F -24.4%
O=C(Nc1cccc(-c2cccc(Cl)c2)c1)C1CCN(C2CCC2)CC1 -4.3% [at 0.0925 µM]
O=C(CSc1nc2nccnc2c(=O)n1CCc1c[nH]c2ccccc12)Nc1ccccc1F -1.63%
Cc1ccc(OCCNC(=O)CN2C(=O)NC3(CCCC3)C2=O)cc1 19.1% [at 2.33 µM]
COc1ccccc1NC(=O)C1=C(C)Nc2ncnn2C1c1ccc(C)o1 (stereo not drawn) -42.2% [at 12.7 µM]
COc1ccc(CCNC(=O)CCCn2c(=O)c3ccccc3n(Cc3ccc(F)cc3Cl)c2=O)cc1OC 34.5%
COCCN(Cc1ccccc1)C(=O)Cc1ccc(S(=O)(=O)N2CCOCC2)s1 -3.78% [at 12.7 µM]
Cc1ccc(-c2nnc(CN3CCN(C)CC3)o2)cc1 -1.5% [at 102 µM]
O=C(CCc1ccccc1)NCCc1cccs1 31.8% [at 102 µM]
CCOc1ccc(NC(=O)c2nc(SCC)ncc2Cl)cc1 -3.51% [at 102 µM]
CCOc1ccccc1C(=O)Nc1ccc(S(=O)(=O)N2CCCCC2c2cccnc2)cc1 (stereo not drawn) 5.63%
Cc1ccc(S(=O)(=O)N2CCOCC2)cc1C(=O)Nc1ccccc1N1CCCC1 11% [at 0.501 µM]
CCn1cc(C(=O)N(C)Cc2ccccc2)c(=O)c2cc(S(=O)(=O)N3CCCCCC3)ccc21 10.3%
CCc1nc2c(cnn2-c2ccc(C)cc2)c(=O)n1-c1ccc(C)cc1 11.6%
CC(=O)c1ccc(NC(=O)c2ccc(-n3cncn3)c([N+](=O)[O-])c2)cc1 15% [at 102 µM]
COc1cccc(NC(=O)NCCN2CCCCC2)c1 11.8% [at 102 µM]

Potency, inactive and 44.7 µM (active):
CO/N=C(\C(=O)N[C@@H]1C(=O)N2C(C(=O)O)=C(COC(C)=O)CS[C@H]12)c1csc(N)n1 (stereo in doubt)

Potency, active:
O=C(O)CCC(=O)N(Cc1cccs1)Cc1cccs1 50.1 µM
COc1ccc(C(CC(=O)Nc2ccc(C)cc2)NC(=O)C(F)(F)F)cc1 (stereo not drawn) 79.4 µM
COC(=O)c1cn(C)c2ccc(S(=O)(=O)N3CC(C)CC(C)C3)cc2c1=O (stereo not drawn) 56.2 µM
CN(C)c1ccc(C(CC(=O)O)C(=O)O)cc1 (stereo not drawn) 56.2 µM
CC1CN(c2cc(=O)n(-c3cccc(Br)c3)c(=O)[nH]2)CC(C)O1 (stereo not drawn) 44.7 µM
Cc1cc(NC(=O)COC(=O)COc2ccc(Cl)cc2C)c([N+](=O)[O-])cc1C 8.91 µM
Cc1ccc(N(CC(=O)NCC2CCCO2)C(=O)CNS(=O)(=O)c2ccc(Cl)cc2)cc1 (stereo not drawn) 1 µM
CCCOc1ccccc1-c1nc(SCCC(=O)O)n[nH]1 11.2 µM
Cc1ccc(S(=O)(=O)N2CCC(N3CCCCCC3)CC2)cc1 10 µM
COc1ccc(Cl)cc1NC(=O)CNc1ccccc1F 79.4 µM
COCCCn1c(CCC(=O)O)ccc1-c1ccc(F)cc1 11.2 µM
O=C1CC(c2ccccc2)=NN1c1ccc([N+](=O)[O-])cc1 39.8 µM
CCOC(=O)c1c(NC(C)=O)sc2c(O)c(Br)ccc12 1.58 µM
O=C(CCCN=C1NS(=O)(=O)c2ccccc21)OCC(=O)c1ccc(F)c(F)c1 44.7 µM
COc1ccc(C(=O)NC(=S)NC2CCCCC2)cc1 39.8 µM
OCCCNC(c1ccccc1)c1ccc(O)cc1 (stereo not drawn) 11.2 µM
O=C(O)c1n[nH]nc1-c1ccccc1 3.55 µM
CC(=O)c1sc(NC(=O)C2=NN(c3ccccc3)C(=O)CC2)nc1C 25.1 µM
